Measured values: PubChem BioAssay AID2417 (National Center for Advancing Translational Sciences (NCATS), 2010)
The campaign covered roughly 140,000 compounds. About 4,300 (3.1%) were called active. Roughly 21% stayed inconclusive and do not appear here. The sample holds actives, similar compounds and a random draw of the others, so the mix is not that of the screen. Values without a mark were called inactive.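 Rule for the calls: active = readout at or below -70, meaning at least 70% loss of cells showing the perinucleolar compartment, a nuclear body marking cancer cells; inconclusive = readout between -30 and a set limit; inactive = the rest.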

Test: High Content Assay for Compounds that inhibit the Assembly of the Perinucleolar Compartment;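 note: plate controls were DMSO wells for no effect and camptothecin positive control wells for full effect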
Details: PC3M PTB-GFP, PNC prevalence imaging, 16 h; at 10 µM; active compounds read low
Summary of the method: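 PC3M cells stably expressing PTB-GFP, 750–1000 cells/well, treated 16 h at 37 °C with compound (23 nl of library stock), in duplicate. After paraformaldehyde fixation and Hoechst stain, imaged at 20x; PNC prevalence scored by image analysis.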
Compound `COc1cc(/C=C2\SC(=S)N(Nc3ncc(C(F)(F)F)cc3Cl)C2=O)cc(OC)c1OC` has an activity change (PNC), negative = inhibition of 7.84%. Compound `O=c1oc2cc(O)ccc2cc1-c1ccc(F)cc1` has an activity change (PNC), negative = inhibition of 13%. Compound `CCCCC(=O)N/N=C(\C)CC(=O)Nc1cc(Cl)ccc1OC` has an activity change (PNC), negative = inhibition of 41.6%. For `COC(=O)c1ccc2c(c1)S(=O)(=O)NC(=NCCCN1CCOCC1)S2`, the activity change (PNC), negative = inhibition was -119% (active). For `NC(=O)COc1ccc2c3c(c(=O)oc2c1)CCCCC3`, the activity change (PNC), negative = inhibition was -10.3%. With `CCCCCNC(=O)c1cccnc1SCC(=O)Nc1ccccc1OC` the activity change (PNC), negative = inhibition was -119% (active). With `O=C(CSc1ccccn1)Nc1nc2c(ccc3ccccc32)s1` the activity change (PNC), negative = inhibition was 41.9%. Work on `N#CC1=C(SCc2ccccc2)NC(=O)C(C#N)C12CCCC2` (stereo not given) yielded an activity change (PNC), negative = inhibition of 9.75%. In the case of `CC(=O)c1sc(N/N=C\c2ccc(C)cc2)nc1C`, the activity change (PNC), negative = inhibition is reported as 25.4%. Compound `CC(C)c1ccc(N2CC(C(=O)Nc3nccs3)CC2=O)cc1` (stereo not given) has an activity change (PNC), negative = inhibition of 21.8%. Work on `CCC1=NN(C(=O)Cc2ccc([N+](=O)[O-])cc2)C(O)(c2ccc(Br)cc2)C1` (stereo not given) yielded an activity change (PNC), negative = inhibition of 99.6%. For `Cc1cc(C)n(C(=O)c2ccc(S(=O)(=O)N3CCCC3)cc2)n1`, the activity change (PNC), negative = inhibition was 5.75%. Compound `COc1ccc(Br)cc1CN(C)CC(=O)Nc1cc(Cl)cc(Cl)c1` has an activity change (PNC), negative = inhibition of 5.92%. With `N=c1c2c(-c3ccccc3)c(-c3ccccc3)oc2ncn1Cc1ccco1` the activity change (PNC), negative = inhibition was 34.2%. `COC(=O)c1c(NC(=O)c2cccs2)sc2c1CCCC2` gave an activity change (PNC), negative = inhibition of -6.02%. Compound `CC(C)(C)c1ccc(NC(=O)COC(=O)CCc2nc3ccccc3c(=O)[nH]2)cc1` has an activity change (PNC), negative = inhibition of -24.2%. For `O=C(O)c1ccc(NC(=O)c2cccs2)cc1`, the activity change (PNC), negative = inhibition was -100% (active). Compound `COC(=O)c1ccc(NC(=O)CSc2nnc(-c3ccncc3)n2C)cc1` has an activity change (PNC), negative = inhibition of -12.9%. Compound `Cc1ccc(OCC(=O)N/N=C/c2ccncc2)cc1` has an activity change (PNC), negative = inhibition of 28.2%. With `O=C(NCCN=C1NS(=O)(=O)c2ccccc21)c1ccc(S(=O)(=O)N2CCOCC2)cc1` the activity change (PNC), negative = inhibition was -5.59%. For `CCCCCOc1ccc(/C=C/C(=O)NCCc2nc3ccccc3[nH]2)cc1OC`, the activity change (PNC), negative = inhibition was 37%. With `Cc1cc(C(C)(C)C)cc(C)c1N` the activity change (PNC), negative = inhibition was 15.5%. Work on `Cc1cc(Cl)c(S(=O)(=O)N(C)C)cc1OCC(N)=O` yielded an activity change (PNC), negative = inhibition of -29.4%. With `Clc1ccc(CSc2nnc(/C=C/c3ccccc3)o2)c(Cl)c1` the activity change (PNC), negative = inhibition was -87.5% (active). With `O=C(N/N=C/c1ccc(Br)o1)c1cncc(Br)c1` the activity change (PNC), negative = inhibition was -10.5%. `O=C(C(Cl)Cl)N1CCN(c2ccccn2)CC1` showed an activity change (PNC), negative = inhibition of 42.3%. For `COc1ccc(-c2cc(C(F)(F)F)n3nc(C(=O)N4CCOCC4)c(Cl)c3n2)cc1`, the activity change (PNC), negative = inhibition was -106% (active). `COc1ccc(C2COC(=O)C2=N)c(NC(=O)c2ccccc2)c1` (stereo not given) gave an activity change (PNC), negative = inhibition of -25.6%. Work on `COCc1cc(C)nc2sc3c(=O)n(-c4cccc5ccccc45)nnc3c12` yielded an activity change (PNC), negative = inhibition of 0.942%. Compound `COC(=O)C1=C(C)N(C)C(C)=C(C(=O)OC)C1c1cccc(Br)c1` has an activity change (PNC), negative = inhibition of 20%. `Cc1ccccc1NC(=S)N(CCCN1CCOCC1)Cc1cccs1` gave an activity change (PNC), negative = inhibition of 27.2%. With `Cc1ccc(C(C[N+](=O)[O-])c2c(C)cc3ccccn23)cc1` (stereo not given) the activity change (PNC), negative = inhibition was -2.04%. Compound `CNC(=S)N1CCN(c2ccccn2)CC1` has an activity change (PNC), negative = inhibition of -10.5%. In the case of `CCOC(=O)c1c(C)[nH]c2c1-c1ccccc1C(=O)C2=O`, the activity change (PNC), negative = inhibition is reported as -124% (active). For `Cc1ccc(C2C3=C(Nc4[nH]n(-c5ccccc5)c(=O)c42)c2ccccc2C3=O)cc1` (stereo not given), the activity change (PNC), negative = inhibition was -4.45%. For `COc1ccc(N2CCN(C3CC(=O)N(c4ccc5c(c4)OCCO5)C3=O)CC2)cc1` (stereo not given), the activity change (PNC), negative = inhibition was -84.9% (active). For `OC(COc1ccc2ccccc2c1)CN1CCOCC1` (stereo not given), the activity change (PNC), negative = inhibition was 13%. For `Cc1ccccc1-c1nnn(CC(=O)c2ccc(S(=O)(=O)N3CCCC3)cc2)n1`, the activity change (PNC), negative = inhibition was -100% (active). With `Cc1ccc(S(=O)(=O)N(C)C)cc1NC(=O)/C=C/c1cccs1` the activity change (PNC), negative = inhibition was -119% (active). `Cc1nc(NCCN)c(C#N)c2c1COC(C)(C)C2` showed an activity change (PNC), negative = inhibition of 32.5%. For `CCn1c(SCC(=O)Nc2ccccc2F)nc2c(c1=O)SC(C)C2` (stereo not given), the activity change (PNC), negative = inhibition was -100% (active). In the case of `N#Cc1cccc(NC(=O)COC(=O)c2ccccc2C(=O)c2ccc(Cl)c([N+](=O)[O-])c2)c1`, the activity change (PNC), negative = inhibition is reported as -102% (active). With `CCOC(=O)c1sc(NC(=O)c2cc(S(=O)(=O)N3CCOCC3)ccc2C)nc1C` the activity change (PNC), negative = inhibition was -23.4%. For `COC(=O)Cc1ccc(NC(=S)NCc2ccccc2)cc1`, the activity change (PNC), negative = inhibition was -25.7%. Compound `Cn1nnnc1SCC(=O)N1CCN(Cc2ccccc2)CC1` has an activity change (PNC), negative = inhibition of 29.1%.
